# SRC2 inh – inhibits human steroid receptor coactivator 2; Q15596; HEK293 GAL4-SRC2 luciferase reporter, luminescence; inhibition, % at 9 µM; 370,000 tested, 0.17% active;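 active means inhibition above the mean inhibition of all tested compounds plus 3 SD, set per campaign, cut at about 52% in these data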;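 further: 0% = DMSO treated cells and 100% = cells given Gossypol at 36 µM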
# COUP-TFII inh – blocks human COUP-TFII nuclear receptor; AID 686940; inhibition, % at 8.6 µM; 370,000 tested, 0.7% active; HEK293T NGFI-A luciferase reporter, luminescence; P24468;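 active means inhibition above a per-plate cutoff, mean inhibition of test wells between control levels plus 3 SD, cut at about 38% in these data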;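 further: cells cotransfected with COUP-TFII expression vector driving the NGFI-A reporter; 0% = median of COUP-TF2 test wells and 100% = reporter-only cells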
# Target sequence (P24468 whole entry, looked up): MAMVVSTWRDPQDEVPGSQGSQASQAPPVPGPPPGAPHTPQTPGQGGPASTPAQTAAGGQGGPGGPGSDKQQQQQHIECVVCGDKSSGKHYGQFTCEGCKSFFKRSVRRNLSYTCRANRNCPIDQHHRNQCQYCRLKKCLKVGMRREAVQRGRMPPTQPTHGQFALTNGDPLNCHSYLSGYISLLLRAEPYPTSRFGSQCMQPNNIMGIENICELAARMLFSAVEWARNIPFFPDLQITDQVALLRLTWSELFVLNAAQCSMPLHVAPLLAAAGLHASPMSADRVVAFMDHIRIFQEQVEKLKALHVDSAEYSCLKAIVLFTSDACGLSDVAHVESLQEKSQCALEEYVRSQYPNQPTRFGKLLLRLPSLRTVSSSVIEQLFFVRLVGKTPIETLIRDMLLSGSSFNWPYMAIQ
# SRC1 inh – inhibitors of human steroid receptor coactivator 1 (SRC1); AID 588354; Q15788; inhibition, % at 3.6 µM; 360,000 tested, 0.12% active; HEK293 GAL4-SRC1 luciferase reporter, luminescence;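 active means inhibition above the campaign mean plus 3 SD, with each screening campaign given its own cutoff, cut at about 60% in these data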;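 further: 0% = DMSO treated cells and 100% = gossypol at 36 µM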
# Gli-Sufu antag – blocks Gli-Sufu signaling in a luciferase reporter | Sufu-KO-LIGHT fibroblasts, Gli luciferase reporter luminescence | inhibition, % at 5 µM | 340,000 tested, 0.74% active;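 active means inhibition above about 55%, limit read from the data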;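 further: 0% = DMSO-treated cells and 100% = wells with medium but no cells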
# LRH-1 inv ag – inverse agonists of human LRH-1 (NR5A2); HEK293T StAR-luciferase reporter, LRH-1 transfected, 24 h; 360,000 tested, 0.13% active; O00482; inhibition, % at 3.6 µM; AID 602396;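 active means inhibition above the mean inhibition of all tested compounds plus 3 SD, cut at about 73% in these data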;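 further: 0% = DMSO wells and 100% = reporter-only cells lacking LRH-1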
# NCOA3 inh – inhibits human SRC3 coactivator. HEK293 GAL4-SRC3 luciferase reporter, luminescence. inhibition, % at 3.6 µM. 360,000 tested, 0.17% active;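 active means inhibition above a per-campaign cutoff, the mean of all compounds plus 3 SD, cut at about 60% in these data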;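 further: 0% = DMSO-treated cells and 100% = gossypol-treated cells at 36 µM; higher means less SRC3-driven luciferase light from the GAL4 reporter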
# Gli antag conf – confirmation of Gli-SUFU pathway antagonists | AID 602428 | Sufu-KO-LIGHT cells, Gli luciferase reporter, luminescence | inhibition, % at 5 µM | shares compounds with Gli-Sufu antag | 2,500 tested, 40% active;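 active means mean inhibition at 5 µM reaching about 45%, limit read from the data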;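 further: plate controls were DMSO-treated cells for no effect and wells lacking cells for full effect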
# Gli cytotox – cytotoxicity counter-screen for Gli-SUFU antagonists | cytotoxicity, % at 5 µM | AID 651994 | 2,500 tested, 32% active | Sufu-KO-LIGHT cells cytotoxicity, ATP luminescence | shares compounds with Gli-Sufu antag;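 active means mean cytotoxicity at 5 µM above about 25%, limit read from the data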;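 further: cells exposed to compound overnight for roughly 16 to 18 hours; plate controls were DMSO wells with cells for no effect and medium without cells for full effect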
# Wnt3a counter – inhibits Wnt3a reporter, counter-screen for Gli-SUFU antagonists. shares compounds with Gli-Sufu antag. Wnt-LIGHT cells, Wnt3a-driven luciferase reporter, luminescence. inhibition, % at 6.25 µM. 2,500 tested, 20% active. AID 651995;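 active means mean inhibition above about 25%, limit read from the data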
# Numbers without * were called inactive; nt = not tested or not shown. Shown are actives, neighbours in structure and some others; about 1.3% of the full set was active somewhere.
SMILES,SRC2 inh,COUP-TFII inh,SRC1 inh,Gli-Sufu antag,LRH-1 inv ag,NCOA3 inh,Gli antag conf,Gli cytotox,Wnt3a counter
Cn1ccc(C(=O)N/N=C/c2c[nH]c3ccccc23)n1,-29,-4,-36,97*,-29,-23,6,20,-50
CCOc1ccc(NS(=O)(=O)c2ccc(C(=O)N3CCCCC3)cc2)cc1,13,18,1,55*,4,11,27,29*,-19
Cc1cccc(-c2nc(CS(=O)CC(=O)NCc3cccs3)c(C)o2)c1 (stereo not drawn),-1,7,-34,-2,-24,10,nt,nt,nt
O=S1(=O)c2ccc(Br)cc2OC[C@@H](Cc2ccccc2)N1Cc1cn(Cc2ccc(Cl)cc2)nn1,15,-7,nt,nt,nt,nt,nt,nt,nt
Fc1ccccc1-c1csc(-c2cccnc2)n1,1,-23,-20,31,-18,-29,nt,nt,nt
CC(=O)OC[C@]1(OC(C)=O)C[C@@]23CC[C@H]4[C@@](C)(CCC[C@@]4(C)C(=O)O)[C@@H]2CC[C@@H]1C3,2,11,-5,2,-6,4,nt,nt,nt
COc1ccc(Cc2n[nH]c(=S)o2)cc1,2,-24,-16,55,11,-14,19,1,-4
O=C(CN1CCSCC1)c1c[nH]c2ccccc12,-40,-4,-3,99*,-3,-1,22,9,-34
C=C(C)[C@@H]1CC2=C(OC)C(CC=C(C)C)(CC=C(C)C)C(=O)C(C(=O)c3ccccc3)=C2O1,15,5,nt,nt,nt,nt,nt,nt,nt
Cn1c(O)c(N=NC(=S)Nc2ccccc2F)c2cc(S(=O)(=O)N3CCOCC3)ccc21,2,4,3,38,-2,4,nt,nt,nt
O=C(NCc1ccc(F)cc1)C(=O)NCC1OCCCN1S(=O)(=O)c1cccs1 (stereo not drawn),3,7,4,99*,16,12,4,1,-2
COc1ccc(-n2ncc3c2CC(C)(C)CC3NC(=O)CN2CCOC2=O)cc1 (stereo not drawn),2,-2,3,61*,1,18,22,12,-10
CCn1nc(C)c(CN2CCCC(C(=O)c3cccc(OC(C)C)c3)C2)c1C (stereo not drawn),10,32,6,71*,21,8,33,20,40*
N#Cc1sc2nccc(Nc3ccccc3)c2c1N,42,36,72*,-10,42,64*,nt,nt,nt
C[C@@H]1C[C@H](O)CCCCCC(=O)Cc2cc(O)cc(O)c2C(=O)O1,28,8,nt,nt,nt,nt,nt,nt,nt
CCSc1nnc(C)n1-c1ccc(C(=O)O)cc1,-9,-8,-3,95*,-5,7,26,-2,19
COc1ccc(NC(=O)c2oc3ccccc3c2NC(=O)c2ccco2)cc1,-18,2,-18,-4,15,11,nt,nt,nt
CN(Cc1cn(Cc2ccccc2)nn1)S(=O)(=O)c1ccc(F)cc1Br,2,0,nt,nt,nt,nt,nt,nt,nt
Nc1nc2n(n1)C(c1ccco1)CC(c1ccc(Cl)cc1Cl)N2 (stereo not drawn),-6,-10,12,50,-22,0,8,11,6
CCCCn1c(SCC(=O)Nc2cc(C)on2)nc2cc(S(N)(=O)=O)ccc21,-13,6,-5,-17,-3,17,nt,nt,nt
COC(=O)CCC(=O)Nc1sc(C)c(C)c1C(N)=O,0,6,10,-7,3,12,nt,nt,nt
Cc1sc2ncnc(NCc3ccccc3)c2c1C,9,37,-13,-21,37,-46,nt,nt,nt
O=C(Cn1cnc2ccccc2c1=O)N1CCN(Cc2ccc(F)cc2)CC1,-23,-8,nt,nt,nt,nt,nt,nt,nt
